# Test results published in ChEMBL document CHEMBL3988442, “University of Dundee, Small-Polar-MMV Screening Library” (2021).
# In all, about 69,000 compounds went through this assay and about 1,000 (1.4%) showed an effect of 50% or more. The sample as a whole holds a higher share of strong results than the screen did.
# Test system: Leishmania donovani
# Assay: Leishmania intramacrophage assay
# Assay type: functional, organism-based
# Design: scale not given: in the data most compounds retested in dose-response had high values
smiles,measurement,setting,value
CC(c1nc(C2CC2)no1)N1CCN(CCn2ccccc2=O)CC1 (stereo not drawn),Percent Effect,"30.3 µM, […]",21.89%
Cc1noc(C(C)N2CCN(CCn3ccccc3=O)CC2)n1 (stereo not drawn),Percent Effect,"30.3 µM, […]",29.89%
CCCc1noc(C(C)N2CCN(CCn3ccccc3=O)CC2)n1 (stereo not drawn),Percent Effect,"30.3 µM, […]",52.92%
Cc1nc2ccc(S(=O)(=O)Nc3c(C)nn(CC(=O)O)c3C)cc2s1,Percent Effect,"30.3 µM, […]",-9.195%
CCOC[C@@H]1CC[C@H]2[C@H](CCN2S(=O)(=O)c2ccc(F)cc2)O1,Percent Effect,"30.3 µM, […]",19.83%
CCCC(NC(=O)c1cc(C)n(C2CC2)c1C)c1nnn[nH]1 (stereo not drawn),Percent Effect,"30 µM, 30.03 µM",2.645%
CCOc1c(Cl)cc(Cl)cc1CNCCCn1ccnc1,Percent Effect,"30.3 µM, […]",67.73%
CCOc1c(CNCCCn2ccnc2)cc(Cl)cc1OC.Cl.Cl,Percent Effect,"30.3 µM, […]",35.73%
CCOc1ccc(Cl)cc1CNCCCn1ccnc1,Percent Effect,"30 µM, 30.03 µM",1.663%
COc1ccc(Cl)cc1CNCCCn1ccnc1,Percent Effect,"30.3 µM, […]",3.119%
CCn1nnc(NCc2cc(Cl)cc(Cl)c2OC)n1,Percent Effect,"30.3 µM, […]",-5.532%
Cc1cc(F)ccc1CN1CCCC(O)(CN2CCCC2)C1 (stereo not drawn),Percent Effect,"30.3 µM, […]",37.99%
COc1ccc(CN2CCC(O)(CN3CCCCC3)C2)c(C)c1 (stereo not drawn),Percent Effect,"30.3 µM, […]",67.74%
Cc1cc(F)ccc1CN1CCC(O)(CN2CCCCC2)C1 (stereo not drawn),Percent Effect,"30 µM, 30.03 µM",37.89%
CCOc1ccc(C(=O)CCC(=O)N(C)Cc2nc(C)c[nH]2)cc1C,Percent Effect,"30.3 µM, […]",-49.88%
CN1CCC(N(C)C[C@H]2CC[C@@H](Cc3cccc(CO)c3)O2)CC1,Percent Effect,"30.3 µM, […]",11.6%
COc1ccc(C[C@@H]2CC[C@H](CN(C)C3CCN(C)CC3)O2)cc1,Percent Effect,"30.3 µM, […]",8.587%
CCN(C)C[C@H]1CC[C@@H](Cc2ccc3c(cnn3C)c2)O1,Percent Effect,"30.3 µM, […]",-0.9976%
CN1CCC(N(C)C[C@H]2CC[C@@H](Cc3ccc4occc4c3)O2)CC1,Percent Effect,"30.3 µM, […]",87.95%
CN1CCC(N(C)C[C@H]2CC[C@@H](Cc3cccc(O)c3)O2)CC1,Percent Effect,"30.3 µM, […]",81.26%
CN1CCC(N(C)C[C@H]2CC[C@@H](Cc3ccc4c(cnn4C)c3)O2)CC1,Percent Effect,"30.3 µM, […]",38.58%
Cc1ccnn1CCC(=O)N1CCCC1c1cc2cccnc2[nH]1.Cl (stereo not drawn),Percent Effect,"30.3 µM, […]",-28.4%
COCCNC(=O)N1CCCCC1CNC(=O)Nc1ccccc1 (stereo not drawn),Percent Effect,"30.3 µM, […]",-22.22%
Cc1nc(CNC(=O)N(CCCO)C2CCc3ccccc32)oc1C (stereo not drawn),Percent Effect,"30.3 µM, […]",21.1%
CC(C)c1cc(C(=O)N2CC[C@@H](c3ccc4c(c3)OCO4)[C@H](O)C2)[nH]n1,Percent Effect,"30.3 µM, […]",26.43%
CCOCC1CN(Cc2cnn(C)c2)Cc2nn(C)cc21.O=C(O)C(F)(F)F (stereo not drawn),Percent Effect,"30 µM, 30.03 µM",-19.77%
Cc1nn(Cn2ccc(C(=O)N3CCCC(C)C3)n2)c(C)c1Cl (stereo not drawn),Percent Effect,"30.3 µM, […]",24.98%
Cc1nn(Cn2ccc(C(=O)N3CCCC3)n2)c(C)c1Cl,Percent Effect,"30.3 µM, […]",14.44%
Cc1nn(Cn2ccc(C(=O)N3CCC(C)CC3)n2)c(C)c1Cl,Percent Effect,"30.3 µM, […]",52.68%
Cc1cc(C(=O)NCc2cccnc2N2CCCC(O)C2)[nH]n1 (stereo not drawn),Percent Effect,"30.3 µM, […]",14.66%
CN(Cc1ccc(Br)c2cccnc12)S(C)(=O)=O,Percent Effect,"30.3 µM, […]",20.74%
O=C(NCCc1cccs1)NCC(O)c1cccc(F)c1 (stereo not drawn),Percent Effect,30 µM,0.0374%
Cc1nc(Cn2c3c(ccc2=O)CC(N)CC3)cs1 (stereo not drawn),Percent Effect,"30.3 µM, […]",24.76%
Cc1nc(Cn2c3c(ccc2=O)CC(NC(N)=O)CC3)cs1 (stereo not drawn),Percent Effect,"30.3 µM, […]",52.43%
CCCC(=O)NC1CCc2c(ccc(=O)n2Cc2csc(C)n2)C1.O=C(O)C(F)(F)F (stereo not drawn),Percent Effect,"30.3 µM, […]",38.16%
CCN1CC2(CC1=O)CN(Cc1ccncc1)CCN(C(=O)C(C)C)C2.O=C(O)C(F)(F)F.O=C(O)C(F)(F)F (stereo not drawn),Percent Effect,"30.3 µM, […]",17.44%
O=C(C[C@@H]1COC[C@H]2CN(C3CCCC3)C[C@@H]12)N1CCCCO1.O=C(O)C(F)(F)F,Percent Effect,"30.3 µM, […]",0.3497%
Cc1c[nH]c(CN(C)C(C(=O)O)c2c(F)cccc2OC(C)C)n1 (stereo not drawn),Percent Effect,"30.3 µM, […]",12.35%
CC(O)CN1CCC(CNCc2ccc(OC(F)(F)F)cc2)CC1 (stereo not drawn),Percent Effect,30 µM,89.6%
CC(O)CN1CCC(CNCc2ccc(S(C)(=O)=O)cc2)CC1 (stereo not drawn),Percent Effect,"30 µM, 30.03 µM",29.6%
CC(O)CN1CCC(CNCc2cccc(C(=O)N(C)C)c2)CC1 (stereo not drawn),Percent Effect,"30.3 µM, […]",15.32%
CC(O)CN1CCC(CNCc2ccccc2OC(F)(F)F)CC1 (stereo not drawn),Percent Effect,"30 µM, 30.03 µM",31.23%
CC(O)CN1CCC(CNCc2ccc(C#N)cc2)CC1 (stereo not drawn),Percent Effect,"30.3 µM, […]",-9.359%
CC(O)CN1CCC(CNCc2cccc(Cl)c2)CC1 (stereo not drawn),Percent Effect,"30.3 µM, […]",14.58%
CC(O)CN1CCC(CNCc2cccc(OC(C)C)c2)CC1 (stereo not drawn),Percent Effect,"30 µM, 30.03 µM",57.47%
CC(O)CN1CCC(CNCc2cccc(OC(F)(F)F)c2)CC1 (stereo not drawn),Percent Effect,30 µM,66.17%
CC(O)CN1CCC(CNCc2cccc(C(F)(F)F)c2)CC1 (stereo not drawn),Percent Effect,"30.3 µM, […]",35.92%
CC(O)CN1CCC(CNCc2ccccc2C(F)(F)F)CC1 (stereo not drawn),Percent Effect,30 µM,19.95%
CC(O)CN1CCC(CNCc2cccc(C(N)=O)c2)CC1 (stereo not drawn),Percent Effect,"30 µM, 30.03 µM",24.83%
CC(O)CN1CCC(CNCc2cccc(Br)c2)CC1 (stereo not drawn),Percent Effect,"30 µM, 30.03 µM",61.22%
COC(=O)c1cc(NCC(=O)NC(N)=O)cc(C(F)(F)F)c1,Percent Effect,"30.3 µM, […]",10.64%
C(=C\c1ccccc1)/CNCC1CCc2nncn2C1 (stereo not drawn),Percent Effect,"30.3 µM, […]",-5.474%
O=C(Nc1ccccc1F)NC1(CO)CCOCC1,Percent Effect,"30.3 µM, […]",37.09%
Cc1nc(CN2C[C@@H]3CN(C(=O)c4ccnnc4)C[C@@H]3C2=O)cs1.O=C(O)C(F)(F)F,Percent Effect,"30 µM, 30.03 µM",13.66%
CC(C)(C)n1ncc2c1CCCC2NCc1cccc2c1OCCO2 (stereo not drawn),Percent Effect,30 µM,39.91%
COc1c(CC2CC(C(=O)O)=NO2)c(Br)c2c(c1OC)OCO2 (stereo not drawn),Percent Effect,"30.3 µM, […]",9.318%
Cc1noc(CNC(=O)N2CCN(c3nc(C)c(C)s3)CC2)n1,Percent Effect,"30.3 µM, […]",0.7779%
O=C(CN1CCOC(Cn2cccn2)C1)NCc1ccco1 (stereo not drawn),Percent Effect,30 µM,30.39%
OC(CNC1CCOCC1)c1ccc(Cl)c(F)c1 (stereo not drawn),Percent Effect,"30.3 µM, […]",9.683%
CC(=O)N1CCCCC[C@@H]2[C@@H]1[C@H](c1cccc(F)c1)CN2C(=O)C1CC1,Percent Effect,"30.3 µM, […]",16.49%
Cc1nc[nH]c1-c1nccn1CCN1CCOC1=O,Percent Effect,"30.3 µM, […]",3.243%
CC(C)C(=O)NCCNC(=O)C(C)OCC(F)(F)F (stereo not drawn),Percent Effect,"30.3 µM, […]",28.18%
CC(CC(=O)NCCNS(C)(=O)=O)C1CCCCC1 (stereo not drawn),Percent Effect,"30.3 µM, […]",12.79%
CCOC(C)C(=O)NCCNS(C)(=O)=O (stereo not drawn),Percent Effect,"30.3 µM, […]",50.09%
CC(C)COC(C)C(=O)NCCNC(=O)C(C)C (stereo not drawn),Percent Effect,"30.3 µM, […]",43.81%
CC(C)COC(C)C(=O)NCc1ccccc1 (stereo not drawn),Percent Effect,30 µM,13.02%
CC(C)COC(C)C(=O)NCCNS(C)(=O)=O (stereo not drawn),Percent Effect,"30.3 µM, […]",50.97%
CCOCC(O)CN1CCN(C(=O)c2ccc(C)nc2)CC1 (stereo not drawn),Percent Effect,30 µM,29.83%
COc1ccc(Br)cc1CCC(=O)N1CCCC(O)C1 (stereo not drawn),Percent Effect,"30.3 µM, […]",6.225%
N#Cc1cccc(OCCN2CCCC(c3noc(C4CC4)n3)C2)c1 (stereo not drawn),Percent Effect,"30.3 µM, […]",32.43%
COCC1CN(S(=O)(=O)c2cccs2)Cc2ncnn2C1 (stereo not drawn),Percent Effect,"30.3 µM, […]",38.74%
Cc1ccccc1C(=O)Nc1cnn(CCN2CCOCC2)c1,Percent Effect,30 µM,17.38%
CC(C)CS(=O)(=O)Nc1ccc2c(c1)OCC(C)(C)C(=O)N2C,Percent Effect,"30.3 µM, […]",-17.18%
CSc1ccc(CNC(=O)C2CC(=O)N(C(C)(C)C)C2)cc1 (stereo not drawn),Percent Effect,"30.3 µM, […]",55.18%
CCN1CC(C(=O)NCc2cccc(SC)c2)CC1=O (stereo not drawn),Percent Effect,"30.3 µM, […]",-29.4%
CN(C)S(=O)(=O)c1ccc(CNC(=O)C2CC(=O)N(C(C)(C)C)C2)cc1 (stereo not drawn),Percent Effect,"30.3 µM, […]",21.08%
O=c1[nH]c(-c2ccc(F)cc2)nc2c1CCNC2,Percent Effect,"30.3 µM, […]",23.84%
O=c1[nH]c(-c2ccc(F)c(F)c2)nc2c1CCNC2,Percent Effect,"30.3 µM, […]",51.76%
O=c1[nH]c(-c2ccc(Cl)cc2)nc2c1CCNC2,Percent Effect,"30.3 µM, […]",20.84%
Cc1nc(CN2C[C@@H]3CCCO[C@@H]3[C@H](NC(=O)CC3CC3)C2)cs1.O=C(O)C(F)(F)F,Percent Effect,"30.3 µM, […]",13.13%
CC(=O)NCC(=O)N1CCC2(COCc3c(C)nc(N(C)C)nc32)C1 (stereo not drawn),Percent Effect,"30.3 µM, […]",0.3657%
Cc1ccoc1C(=O)N1CC[C@H]2C[C@H](c3nnc(C4CC4)o3)O[C@@H]2C1,Percent Effect,"30.3 µM, […]",7.701%
Cc1cc(C(=O)Cn2cnnc2[S+](C)[O-])cc(C)c1F (stereo not drawn),Percent Effect,"30.3 µM, […]",9.03%
CCCc1nn(C2CCN(C3CC3)C2=O)c(=O)o1 (stereo not drawn),Percent Effect,"30.3 µM, […]",-13.56%
CCCc1nn(C2CCN(C(C)C)C2=O)c(=O)o1 (stereo not drawn),Percent Effect,"30.3 µM, […]",51.41%
CCCc1nn(C2CCCN(C(C)C)C2=O)c(=O)o1 (stereo not drawn),Percent Effect,"30.3 µM, […]",-18.62%
CN1C(=O)C2(CCN(C(=O)c3ccccc3)CC2)c2cc(F)ccc21.Cl,Percent Effect,"30.3 µM, […]",50.2%
CC(=O)N1CCC2(CC1)C(=O)N(C)c1ccc(F)cc12,Percent Effect,"30.3 µM, […]",29.57%
CC(Oc1ccc(F)c(F)c1)C(=O)N(CC(N)=O)C1CCCC1 (stereo not drawn),Percent Effect,"30.3 µM, […]",-10.08%
CCc1nccn1C1CCCN(C(=O)c2cc3nc(C)ccc3o2)C1 (stereo not drawn),Percent Effect,"30 µM, 30.03 µM",3.953%
Cc1nn(C)c2cn(C(C)C(=O)NCc3ccccn3)nc12 (stereo not drawn),Percent Effect,"30.3 µM, […]",50.14%
COc1ccccc1CNC(=O)C(C)N1CC(n2cc(C)cn2)C1 (stereo not drawn),Percent Effect,"30.3 µM, […]",25.52%
Cc1nn(C)c2cn(C(C)C(=O)NCc3ccc(F)cc3)nc12 (stereo not drawn),Percent Effect,"30.3 µM, […]",25.73%
CCc1nc(NCc2ccccn2)c2c(n1)c(C)nn2C,Percent Effect,"30.3 µM, […]",-38.07%
Cc1nc(NCc2ccccn2)c2c(n1)c(C)nn2C,Percent Effect,"30.3 µM, […]",42.28%
Cc1nn(C)c2cn(C(C)C(=O)NCc3cccnc3)nc12 (stereo not drawn),Percent Effect,"30 µM, 30.03 µM",8.191%
CCn1nccc1CNC(=O)C(C)n1cc2c(n1)c(C)nn2C (stereo not drawn),Percent Effect,"30 µM, 30.03 µM",-8.273%
Cc1nn(C)c2c(NCc3ccccn3)ncnc12,Percent Effect,"30.3 µM, […]",50.68%
Cc1nn(C)c2cn(C(C)C(=O)NCc3ccncc3)nc12 (stereo not drawn),Percent Effect,"30.3 µM, […]",59.59%
COc1ccccc1CNC(=O)Cn1ncc2c1c(C)nn2C,Percent Effect,"30 µM, 30.03 µM",13.53%
COc1ccccc1CNC(=O)C(C)n1cc2c(n1)c(C)nn2C (stereo not drawn),Percent Effect,"30.3 µM, […]",52.43%
Cc1nn(C)c2cn(C(C)C(=O)NCc3cccc(F)c3)nc12 (stereo not drawn),Percent Effect,"30.3 µM, […]",-38.24%
Cc1nc(NCc2ccc(F)cc2)cc(C(=O)N2CCOCC2)n1,Percent Effect,"30.3 µM, […]",32.39%
